# Assay results reported in PubChem BioAssay.
# Inconclusive results are not listed. The source made the active and inactive calls.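 How the source made its calls, unless noted: active means normalized viability below 100% at a tested concentration; inactive means the rest.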
# Assays:
# [1] = Wnt pathway potentiators raising nuclear beta-catenin – imaging, WNT3A-conditioned medium, mouse C2C12, NPC library, primary screen (AID 1117326; in the data active means nuclear beta-catenin stimulation mostly above about 4.2%, no sharp cut-off; inactive means mostly below about 10%); conditions: stronger effect = higher value
# [2] = stimulators of insulin release from INS-1E, primary screen, cell-based, 5 mM glucose, NPC library (AID 1117329;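 active means compound raises insulin release from rat beta cells at 5 mM glucose, no numeric limit stated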); conditions: rat INS-1E insulin secretion, at 10 µM, stronger effect = higher value
# [3] = growth inhibition of GSK3B-pretreated HCT116 cells – cell-based, CellTiter-Glo, 0.2 to 20 µM (AID 1117336;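 active means compounds lowering colon cancer cell viability after pretreatment blocking the GSK3B kinase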); conditions: HCT116 viability after GSK3B inhibitor, at 20 µM, stronger effect = higher value
# [4] = inhibition of endothelial tube formation, primary screen, imaging, VEGF stimulated, CD31 staining, tube area, NPC library (AID 1117340;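 active means compound that reduces growth-factor-driven endothelial tube area in a mixed cell culture, no cutoff stated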); conditions: VEGF-stimulated ADSC/ECFC co-culture, at 10 µM, stronger effect = higher value
# [5] = GLP1 release stimulators, primary, NCI-H716, NPC library (AID 1117341;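 active means compound raises GLP1 secretion from the human gut endocrine cells, with no numeric limit stated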); conditions: NCI-H716 cells, at 10 µM, stronger effect = higher value
# [6] = HCT116 colon cancer cell growth inhibition, primary screen, CellTiter-Glo luminescence, NPC library (AID 1117342;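 active means compounds that lower survival of HCT116 colon cancer cells in the luminescence readout, no numeric limit stated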); conditions: at 20 µM (top of the series)
# [7] = reduced SW480 viability measured with CellTiter-Glo, NPC library, primary (AID 1117343;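 active means compounds that lower viability of the colon cancer cells in the luminescence readout, with no numeric limit stated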); conditions: CellTiter-Glo luminescence; at 20 µM (top of the series) unless noted
# [8] = NPC library primary testing for decreased DLD-1 cell viability via CellTiter-Glo (AID 1117346;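 active means compounds that lower survival of DLD-1 colon cancer cells in the luminescence readout, no cutoff given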); conditions: DLD-1 viability, CellTiter-Glo luminescence; at 20 µM (top of the series)
# [9] = viability loss in pontine glioma line – cell-based, SU-DIPG-IV, MIPE4.0, CellTiter-Glo, qHTS, dose response (AID 1347063; cut-off not given, nearly all actives have AC50 up to about 30 µM;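 further: compound exposure lasted 48 hours before the viability readout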); conditions: CellTiter-Glo ATP luminescence
# [10] = viability loss in pontine glioma line – cell-based, JHH-DIPG-1, MIPE4.0, CellTiter-Glo, qHTS, dose response (AID 1347062; cut-off not given, nearly all actives have AC50 up to about 27 µM;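 on AC50: cells exposed to compound for two days before readout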); conditions: JHH-DIPG-1 viability, CellTiter-Glo ATP luminescence
# [11] = growth inhibition of DIPG cells – cell-based, MIPE4.0 library, CellTiter-Glo luminescence, qHTS (AID 1347066; cut-off not given, nearly all actives have AC50 up to about 30 µM;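 further: cells exposed to compound for 48 hours before readout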); conditions: SU-DIPG-VI viability, CellTiter-Glo ATP luminescence
# [12] = viability loss with induced miR-34 in A549 – imaging, A549 dox-inducible miR-34, nuclei and caspase counts, primary screen (AID 1347080;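 active means compounds whose cell count with miR-34 switched on is under 0.7 times the count with it off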); conditions: A549 miR-34 inducible, Hoechst nuclei count, 48 h
# [13] = MELAS cybrid and Rieske KO viability enhancers – cell-based, MELAS cybrids, Rieske KO mouse fibroblasts, CellTiter-Glo, primary screen (AID 1508586;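 active means mean z-score across replicates of 1.96 or higher in either the MELAS or the Rieske mutant cell line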;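 further: z relative to plate mean and SD of compound and empty wells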); conditions: low glucose
# [14] = viability loss in pontine glioma line – cell-based, SU-DIPG-XXV, MIPE5.0, CellTiter-Glo, qHTS, dose response (AID 1347065; cut-off not given, nearly all actives have AC50 up to about 26 µM;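 further: cells exposed to compound for 48 hours before ATP readout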); conditions: CellTiter-Glo ATP luminescence
# [15] = JHH-DIPG-1 glioma cell viability, MIPE5.0 library, CellTiter-Glo luminescence, qHTS (AID 1347067; cut-off not given, nearly all actives have AC50 up to about 26 µM;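 further: cells exposed to compound for 48 hours before readout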); conditions: JHH-DIPG-1 glioma viability, CellTiter-Glo ATP luminescence
# [16] = drug combination growth inhibition, ovarian cancer – cell-based, oncology-focused library, rucaparib conditional, profiling panel (AID 1508598); conditions: patient-derived ovarian cancer cells, CellTiter-Glo viability, 144 h, stronger effect = lower value
# [17] = stronger effect = lower value, cell number ratio, induced over uninduced
# [18] = measured here: relative caspase fold change +Dox/-Dox
# [19] = measured here: total cells with miR-34 induction, stronger effect = lower value
# [20] = measured here: total cells without miR-34 induction
# [21] = MELAS cybrid survival, CellTiter-Glo 48 h, stronger effect = higher value
# [22] = Rieske KO mouse fibroblast survival, CellTiter-Glo 72 h
smiles,measurement,setting,value
O[C@@H](CNC[C@H](O)[C@H]1CCc2cc(F)ccc2O1)[C@@H]1CCc2cc(F)ccc2O1,nuclear beta-catenin stimulation,[1]; at 10 µM,8.6% (inactive)
same,nuclear beta-catenin stimulation,"[1]; stimulation, at 2 µM",-2.1%
same,insulin secretion stimulation,[2],2.75% (inactive)
same,viability decrease,[3],108% (active)
same,tube area decrease,[4],60.9% (active)
same,GLP1 secretion stimulation,[5],5.8% (inactive)
same,inhibition of viability,[6],112% (active)
same,viability decrease (inhibition),[7],130% (active)
same,viability decrease (inhibition),[8],101% (active)
same,AC50,[9],20.9 µM (active)
C=CCc1cc(OC)c(O)c(C(=O)NCCO)c1,nuclear beta-catenin stimulation,[1]; at 10 µM,1.7% (inactive)
same,nuclear beta-catenin stimulation,"[1]; stimulation, at 2 µM",2.4%
same,insulin secretion stimulation,[2],-0.7% (inactive)
same,viability decrease,[3],-4.9% (inactive)
same,tube area decrease,[4],4.3% (inactive)
same,GLP1 secretion stimulation,[5],0.4% (inactive)
same,inhibition of viability,[6],-7.7% (inactive)
same,viability decrease (inhibition),[7],33.7% (inactive)
same,viability decrease (inhibition),[8],1.9% (inactive)
same,outcome,[10],inactive
same,outcome,[9],inactive
same,outcome,[11],inactive
same,fold change,[12]; [17],0.947 (inactive)
same,fold change,[12]; [18],0.662
same,cell count,[12]; [19],8720
same,cell count,[12]; [20],9220
same,z-score,[13]; [21],-0.166 (inactive)
same,z-score,[13]; [22],0.363
COc1cc(Nc2c(C#N)cnc3cc(OCCCN4CCN(C)CC4)c(OC)cc23)c(Cl)cc1Cl,nuclear beta-catenin stimulation,[1]; at 10 µM,17.6% (inactive)
same,nuclear beta-catenin stimulation,"[1]; stimulation, at 2 µM",-1%
same,insulin secretion stimulation,[2],2.2% (inactive)
same,viability decrease,[3],110% (active)
same,tube area decrease,[4],1.5% (inactive)
same,GLP1 secretion stimulation,[5],47.9% (active)
same,inhibition of viability,[6],113% (active)
same,viability decrease (inhibition),[7],132% (active)
same,viability decrease (inhibition),[8],102% (active)
same,AC50,[10],20.9 µM (active)
same,AC50,[9],20.9 µM (active)
same,AC50,[14],13.2 µM (active)
same,AC50,[15],11.8 µM (active)
same,fold change,[12]; [17],0.893 (inactive)
same,fold change,[12]; [18],0.682
same,cell count,[12]; [19],986
same,cell count,[12]; [20],1100
same,z-score,[13]; [21],2.73 (active)
same,z-score,[13]; [22],-0.399
same,viability,"[16]; at 0.000305 µM, OCI-C5x cells, with rucaparib 10 µM, 100% = cells with rucaparib alone",120% (inactive)
same,viability,"[16]; at 0.000305 µM, OCI-C5x cells, without rucaparib",107% (inactive)
same,viability,"[16]; at 0.000305 µM, OCI-P5x cells, with rucaparib 20 µM, 100% = cells with rucaparib alone",88.1% (active)
same,viability,"[16]; at 0.000305 µM, OCI-P5x cells, without rucaparib",68.6% (active)
same,viability,"[16]; at 0.00122 µM, OCI-C5x cells, with rucaparib 10 µM, 100% = cells with rucaparib alone",121% (inactive)
same,viability,"[16]; at 0.00122 µM, OCI-C5x cells, without rucaparib",109% (inactive)
same,viability,"[16]; at 0.00122 µM, OCI-P5x cells, with rucaparib 20 µM, 100% = cells with rucaparib alone",87.4% (active)
same,viability,"[16]; at 0.00122 µM, OCI-P5x cells, without rucaparib",30.3% (active)
same,viability,"[16]; at 0.00488 µM, OCI-C5x cells, with rucaparib 10 µM, 100% = cells with rucaparib alone",119% (inactive)
same,viability,"[16]; at 0.00488 µM, OCI-C5x cells, without rucaparib",107% (inactive)
same,viability,"[16]; at 0.00488 µM, OCI-P5x cells, with rucaparib 20 µM, 100% = cells with rucaparib alone",101% (inactive)
same,viability,"[16]; at 0.00488 µM, OCI-P5x cells, without rucaparib",102% (inactive)
same,viability,"[16]; at 0.0195 µM, OCI-C5x cells, with rucaparib 10 µM, 100% = cells with rucaparib alone",122% (inactive)
same,viability,"[16]; at 0.0195 µM, OCI-C5x cells, without rucaparib",104% (inactive)
same,viability,"[16]; at 0.0195 µM, OCI-P5x cells, with rucaparib 20 µM, 100% = cells with rucaparib alone",96.8% (active)
same,viability,"[16]; at 0.0195 µM, OCI-P5x cells, without rucaparib",102% (inactive)
same,viability,"[16]; at 0.0781 µM, OCI-C5x cells, with rucaparib 10 µM, 100% = cells with rucaparib alone",132% (inactive)
same,viability,"[16]; at 0.0781 µM, OCI-C5x cells, without rucaparib",111% (inactive)
same,viability,"[16]; at 0.0781 µM, OCI-P5x cells, with rucaparib 20 µM, 100% = cells with rucaparib alone",94.7% (active)
same,viability,"[16]; at 0.0781 µM, OCI-P5x cells, without rucaparib",103% (inactive)
same,viability,"[16]; at 0.313 µM, OCI-C5x cells, with rucaparib 10 µM, 100% = cells with rucaparib alone",125% (inactive)
same,viability,"[16]; at 0.313 µM, OCI-C5x cells, without rucaparib",101% (inactive)
same,viability,"[16]; at 0.313 µM, OCI-P5x cells, with rucaparib 20 µM, 100% = cells with rucaparib alone",80.8% (active)
same,viability,"[16]; at 0.313 µM, OCI-P5x cells, without rucaparib",91% (active)
same,viability,"[16]; at 1.25 µM, OCI-C5x cells, with rucaparib 10 µM, 100% = cells with rucaparib alone",113% (inactive)
same,viability,"[16]; at 1.25 µM, OCI-C5x cells, without rucaparib",108% (inactive)
same,viability,"[16]; at 1.25 µM, OCI-P5x cells, with rucaparib 20 µM, 100% = cells with rucaparib alone",57.8% (active)
same,viability,"[16]; at 1.25 µM, OCI-P5x cells, without rucaparib",95.2% (active)
same,viability,"[16]; at 5 µM, OCI-C5x cells, with rucaparib 10 µM, 100% = cells with rucaparib alone",49.5% (active)
same,viability,"[16]; at 5 µM, OCI-C5x cells, without rucaparib",61.4% (active)
same,viability,"[16]; at 5 µM, OCI-P5x cells, with rucaparib 20 µM, 100% = cells with rucaparib alone",24.4% (active)
same,viability,"[16]; at 5 µM, OCI-P5x cells, without rucaparib",42% (active)
